Measurements: PubChem BioAssay (NCI)
The panel holds about 83,000 compounds, 20% with a hit somewhere; the sample as a whole holds those more often.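 For each line, cells grew in 96-well plates with the test compound present at a single concentration for 48 hours.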 Unmarked numbers belong to inactive results. Active and inactive are the calls of the source. The calls were made as follows: active = growth percent below 10; inactive = the rest.

What was measured:
Assay in all cases: NCI-60 one-dose screen, 48 h (100 = growth as untreated, 0 = no growth, -100 = all killed)
[1] = test system: NCI-H322M lung; conditions: 10 µM unless noted
[2] = test system: HOP-92 NSCLC; conditions: 10 µM unless noted
[3] = test system: NCI-H522 lung; conditions: 10 µM unless noted
[4] = test system: A549/ATCC NSCLC; conditions: 10 µM unless noted
[5] = test system: K-562 leukemia; conditions: 10 µM unless noted
[6] = test system: SNB-19 CNS; conditions: 10 µM unless noted
[7] = test system: LOX IMVI melanoma; conditions: 10 µM unless noted
[8] = test system: SK-MEL-28 melanoma; conditions: 10 µM unless noted
[9] = test system: EKVX NSCLC; conditions: 10 µM unless noted
[10] = test system: CAKI-1 renal; conditions: 10 µM unless noted
[11] = test system: CCRF-CEM leukemia; conditions: 10 µM unless noted
[12] = test system: SR leukemia; conditions: 10 µM
[13] = test system: RPMI-8226 leukemia; conditions: 10 µM unless noted
[14] = test system: OVCAR-4 ovarian; conditions: 10 µM unless noted
[15] = test system: IGROV1 ovarian; conditions: 10 µM
[16] = test system: HS 578T breast; conditions: 10 µM unless noted
[17] = test system: BT-549 breast; conditions: 10 µM
[18] = test system: HOP-62 NSCLC; conditions: 10 µM unless noted
[19] = test system: SN12C renal; conditions: 10 µM unless noted

Q: What does the source list for `CC12CCC(=O)C=C1C(O)CC1C2CCC2(C)C(O)CCC12` (configuration not stated)?
A: growth [1]: 98%; growth [2]: 103%; growth [3]: 106%; growth [4]: 101%; growth [5]: 105%; growth [6]: 101%; growth [7]: 97.2%; growth [8]: 115%; growth [9]: 107%; growth [10]: 102%; growth [11]: 103%; growth [12]: 106%; growth [13]: 108%; growth [14]: 104%; growth [15]: 106%; growth [16]: 104%; growth [17]: 117%

Q: Which results are given for `Cc1ccc2oc(=O)c3c(c2c1)OC(N)=C(C#N)C3c1ccco1` (configuration not stated)?
A: growth [1]: 98.8%; growth [2]: 102%; growth [3]: 91.6%; growth [4]: 97%; growth [6]: 96.9%; growth [9]: 94.9%; growth [10]: 91.3%; growth [11]: 96.4%; growth [12]: 107%; growth [13]: 100%; growth [15]: 104%; growth [16]: 93.5%

Q: Which results are given for `Oc1ccc2c3c1O[C@H]1c4[nH]c5ccccc5c4C[C@@]4(O)C(C2)N(CC2CC2)CC[C@]314`?
A: growth [1]: 94.3%; growth [18]: 95.9%; growth [4]: 90%; growth [5]: 77.7%; growth [6]: 106%; growth [7]: 87.3%; growth [8]: 105%; growth [19]: 103%; growth [10]: 92.3%; growth [11]: 89.7%; growth [12]: 79.6%; growth [13]: 93.1%; growth [14]: 96.5%; growth [15]: 97.5%; growth [16]: 92.1%; growth [17]: 97.4%

Q: How did the growth [1] turn out when `C[C@]12CC[C@@H]3C4=C(CC[C@H]3[C@@H]1CC[C@@H]2O)CC(=O)CC4` was run?
A: 109%

Q: And the growth [3]?
A: 90.8%

Q: What about the growth [4] of the same compound?
A: 98.4%

Q: And the growth [5]?
A: 96.9%

Q: And the growth [6]?
A: 95.2%

Q: And the growth [7]?
A: 90.2%

Q: What about the growth [8] of the same compound?
A: 107%

Q: And the growth [9]?
A: 72%

Q: And the growth [19]?
A: 99.5%

Q: What about the growth [10] of the same compound?
A: 92%

Q: And the growth [11]?
A: 96.3%

Q: What about the growth [12] of the same compound?
A: 97.5%

Q: What about the growth [13] of the same compound?
A: 91.8%

Q: What about the growth [14] of the same compound?
A: 111%

Q: And the growth [15]?
A: 121%

Q: What about the growth [16] of the same compound?
A: 5.03% (active)

Q: And the growth [17]?
A: 122%
